Bioassay records from PubChem.
Rows were chosen to be rich in hits. Some 3.8% of all compounds tested hit in one or more screens of this group.
A1 inh = caspase 3/7 activation in MEF A1-2A-BIM cells, primary screen, A1 inhibitor project, cell-based, luminescence, HTS | Caspase-Glo 3/7 luminescence, 3 h; percent of clofoctol response, vehicle zero | caspase activation, % (test concentration not listed) | hit rate 0.066% among 330,000 | AID 2462, 2010;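 active means over half of replicate activation scores above 10%, or exactly half above 10 with the replicate mean above 10; inconclusive means replicate mean below 10 yet half the replicates above 10; inactive means over half of replicates below 10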
Mdm2 MdmX PPI = inhibitors of human Mdm2-MdmX association, primary screen, cell-based, luminescence, split luciferase, SaOS-2, uHTS; Protein Mdm4 (Homo sapiens) + E3 ubiquitin-protein ligase Mdm2 (Homo sapiens), …; SaOS-2 split-luciferase Mdm2/MdmX complementation; inhibition, % at 8 µM; hit rate 3% among 330,000; AID 485346, 2010;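 active means inhibition of at least 50% at 8 µM in the primary screen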
Jurkat NFkB inh = inhibitors of induced NF-kB luciferase reporter, primary screen, TCR NF-kB activation inhibitor project, cell-based, luminescence, uHTS | Jurkat, PMA/ionomycin-induced NF-kB luciferase reporter | inhibition, % at 4 µM | hit rate 0.53% among 330,000 | AID 435003, 2010; in the data active means inhibition above about 50%
NTR1 ag = agonists of human NTR1, primary screen, imaging, U2OS cells, beta-arrestin-GFP, high content; NTR1-U2OS beta-arrestin-GFP spot imaging, agonist mode; activation, % at 20 µM; hit rate 0.17% among 330,000;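 active means activation at or above 40% of the spot to cytoplasm intensity ratio, with at least 20 cells analyzed; inconclusive means wells under 20 cells, flagged as cytotoxic or low count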
697 NFkB inh = inhibitors of PMA/ionomycin-induced NF-kB reporter, 697 cells, primary screen, B-cell NF-kB inhibitor project, cell-based, luminescence, uHTS. hit rate 0.33% among 330,000. AID 435022, 2010. inhibition, % at 4 µM. 697 B-cell NF-kB luciferase reporter, 16 h; in the data active means inhibition above about 35%
Beta apoptosis = inhibitors of cytokine-induced beta cell apoptosis, primary screen, luminescence; INS-1E cytokine-induced death, ATP luminescence, 48 h; percent of positive-control rescue, neutral wells zero; protection from apoptosis, % (concentration not given with the values); hit rate 0.8% among 300,000; AID 435005, 2010;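 active means Every replicate reaches about 75%, or at least half do and their mean reaches it too, limit read from the data; inconclusive means At least half of replicates reach the limit but their mean does not; inactive means Under half of replicates reach the limit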;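 further: higher means more ATP so stronger rescue from cytokine killing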
Mdm2-MdmX conf = Mdm2-MdmX complex disruptors, retested hits, confirmation, luminescence, single concentration; shares compounds with Mdm2 MdmX PPI; Mdm2-MdmX binding, luminescent assay; inhibition, % at 8 µM; hit rate 55% among 10,000; AID 489028, 2010; in the data active means inhibition above about 40%
FLuc counter = full-length luciferase signal inhibition, confirmation, counter-screen for Mdm2/MdmX interaction inhibitor project, cell-based, single concentration, SaOS-2. AID 504607, 2011. hit rate 77% among 6,200. SaOS-2 full-length luciferase counterscreen, luminescence. shares compounds with Mdm2 MdmX PPI. inhibition, % at 8 µM;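 active means mean inhibition at 8 µM reaching about 37%, which flags the compound as non-specific, limit read from the data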;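 further: p53-null SaOS-2 cells with luciferase driven by a doxycycline-inducible promoter; compound on cells about two nights before reading with doxycycline added after day one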
NTR1 ag conf = NTR1 agonists, single-dose retest, confirmation, imaging, U2OS cells, beta-arrestin-GFP, single concentration; shares compounds with NTR1 ag; NTR1-U2OS beta-arrestin-GFP translocation imaging; activation, % at 20 µM; hit rate 38% among 480;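 active means mean activation at 20 µM of at least 40%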
Hits are given with their value; . = inactive; ? = inconclusive; / = not tested or not shown.

SMILES	A1 inh	Mdm2 MdmX PPI	Jurkat NFkB inh	NTR1 ag	697 NFkB inh	Beta apoptosis	Mdm2-MdmX conf	FLuc counter	NTR1 ag conf
CCOC(=O)N1CCC(NC(=O)c2cnn3c(C(F)(F)F)cc(-c4cccc(OC)c4)nc23)CC1	.	61.5	.	.	.	/	.	/	/
CCN(C(=O)COC(=O)c1cc(S(=O)(=O)N(C)C)ccc1Cl)C1CCS(=O)(=O)C1 (centres undefined)	.	.	.	.	.	.	/	/	/
CC[C@@H](C(=O)[C@@H](C)[C@@H](O)[C@H](C)CCc1ccc(C)c(O)c1C(=O)O)[C@H]1O[C@](CC)([C@H]2CC[C@](O)(CC)[C@H](C)O2)C[C@@H]1C	.	100.4	.	53.2	.	97.1	70.9	.	62.5
O=C(CN1CCCCCC1)Nc1cc(C(F)(F)F)ccc1Cl	.	.	.	.	.	.	/	/	/
O=C(NCc1nc2ccccc2[nH]1)C1=C[C@H](c2ccccc2)C[C@H](OCc2ccc(CO)cc2)O1	.	.	.	.	.	.	/	/	/
Cc1ccc(S(=O)(=O)N2CCC(C(=O)NNC(=O)c3ccccc3O)CC2)cc1C	.	53.2	.	.	.	.	49.9	46.4	/
O=C(Nc1cc(C(F)(F)F)ccc1-n1cncn1)c1ccc([N+](=O)[O-])o1	.	.	.	.	.	.	/	/	/
Cn1c(=O)[nH]c(=O)c2c1nc(CN1CCOCC1)n2CCc1ccccc1	.	.	.	.	.	/	/	/	/
COCCCNC(=O)c1c(N)n(/N=C/c2cccs2)c2nc3ccccc3nc12	.	.	.	.	.	.	/	/	/
Cc1cccc(OCc2n(CC(=O)OC3CC(C)CCC3C(C)C)c3ccccc3[n+]2C)c1 (centres undefined)	.	94.5	.	92.5	.	106.3	96.3	55.8	101.0
CCOC(=O)/C=c1\s/c(=C\c2ccc3cc(OC)ccc3c2)c(=O)n1CC(=O)NCC1CCCO1 (centres undefined)	.	74.5	.	52.1	.	.	.	/	45.2
Cc1c(C(=O)N2CCCC2)c(S(=O)(=O)Nc2cccc(Br)c2)c(C)n1C	.	.	.	.	.	.	/	/	/
CCC(C)NC(=O)c1c(N)n(/N=C/c2cccnc2)c2nc3ccccc3nc12 (centres undefined)	.	64.8	.	41.4	.	.	59.5	60.6	46.2
CCOc1cc(N2CCOCC2)c(OCC)cc1NC(=O)c1nn(CC)c(=O)c2ccccc12	.	85.5	.	44.8	.	.	48.9	86.9	.
CCN1CCN(CCNC(=O)c2ccc(/C=C3/Sc4ccccc4N(Cc4cccc(Cl)c4)C3=O)cc2)CC1	.	96.5	.	57.7	.	.	81.2	57.8	.
O=C(Nc1ccc(Cl)cc1)/C(=C/c1cccc(O)c1)c1nc2ccccc2s1	.	100.2	.	49.2	.	105.3	100.2	51.2	56.5
CCOC(=O)[C@@H]1[C@H]2COc3ccccc3[C@@H]2N2C(=O)N(c3cccc(F)c3)C(=O)[C@@]12C	.	.	.	.	.	.	/	/	/
Cc1cc(/C=N/n2cnnc2)c(C)n1-c1ccc(Cl)cc1	.	.	.	.	.	.	/	/	/
COc1ccc(-n2nc(C(=O)c3cccs3)cc(-c3nc4ccccc4[nH]3)c2=N)cc1	.	97.5	.	76.5	.	.	48.6	.	.
Nc1nnnn1/N=C/c1cc(Cl)cc(Cl)c1OCc1ccc(Cl)cc1Cl	.	80.9	.	.	.	.	.	/	/
COc1ccc([C@]2(C(C)C)ON(c3ccccc3C(F)(F)F)C2=O)cc1	.	82.0	.	.	.	.	41.1	51.4	/
Cc1c(CCC(=O)N2CCC(C(=O)NCCCCCC(=O)O)CC2)c(=O)oc2cc3oc4c(c3cc12)CCCC4	.	.	.	.	.	.	/	/	/
O=C(COc1ccc(C(=O)Nc2ccc(Cl)cc2)cc1)NCc1ccccc1	.	62	.	.	.	.	.	/	/
N#CC(c1ccccc1)c1ccc2c(C(F)(F)F)cc(C(F)(F)F)nc2n1 (centres undefined)	.	68	.	.	.	93	.	/	/
COc1ccc(C(=O)N/N=C/c2c[nH]c3ccccc23)cc1	.	.	.	.	.	.	/	/	/
SMILES	A1 inh	Mdm2 MdmX PPI	Jurkat NFkB inh	NTR1 ag	697 NFkB inh	Beta apoptosis	Mdm2-MdmX conf	FLuc counter	NTR1 ag conf
Cc1ccc(S(=O)(=O)N2CCN(C(=O)COC(=O)/C=C/c3ccccc3)CC2)c(C)c1	.	.	.	.	.	.	/	/	/
CC1(C)S[C@@H]2[C@H](NC(=O)C(NC(=O)N3CCNC3=O)c3ccccc3)C(=O)N2[C@H]1C(=O)O (some centres undefined)	.	.	.	.	.	.	/	/	/
C[C@@H]1CC=C[C@H]2[C@H]1C(=O)N(Cc1ccccc1)[C@H]2c1ccc2ccccc2c1Br	/	84.1	.	43.1	.	/	.	/	.
CCCc1nn2c(=O)cc(CSCC(=O)Nc3ccccc3OC)nc2s1	.	.	.	.	.	.	/	/	/
CC(C)c1ccc(Nc2nnc(SC3CCOC3=O)s2)cc1 (centres undefined)	.	52.2	.	52.4	.	.	.	/	75.9
CN(C)S(=O)(=O)c1ccc(NC(=O)c2cc(-c3cccs3)nc3ccccc23)cc1	.	64	.	.	.	.	62	53	/
COc1ccc(Cn2cccc(NC(=O)Nc3cccc(C#N)c3)c2=O)cc1	.	67	.	.	.	.	.	/	/
COc1ccccc1Nc1ccc(NS(=O)(=O)c2ccc(C(C)=O)cc2)cc1	.	.	.	.	.	.	/	/	/
CS(=O)(=O)N(CC(=O)N1CCc2ccccc2C1)c1cccc(Br)c1	.	.	.	.	.	.	/	/	/
O=C(C[C@@H]1C/C=C\C[C@@H](Cc2ccc(F)cc2)C(=O)OCCNC1=O)N[C@H](CO)Cc1ccccc1	.	.	.	.	.	.	/	/	/
O=C1CCCN1C(=O)CSc1nnnn1-c1cccc(F)c1	.	.	.	.	.	.	/	/	/
CC(C)(C)c1nc(NC(=O)Nc2ccccc2)sc1Br	.	66.0	.	44.1	.	.	.	/	.
FC(F)Sc1ccc(NC(=S)NC(c2ccccc2)c2ccccc2)cc1	.	100.3	.	40.8	.	.	74.2	38.1	.
